Test [1] has as its target human Adrenergic, Beta 1 Receptor (Adrb1), ADRB1 (gene 153) (UniProt P08588). Briefly: NVS_GPCR_hAdrb1: NovaScreen (NVS) G Protein-Coupled Receptor Assay for human Adrenergic, Beta 1 Receptor (Adrb1) (AID 2283258). In short, it runs like this: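 Membranes/protein extracted from human neuroepithelioma cells, radioligand competition binding read by filtration and scintillation 2 h post-dose. Single 25 uM duplicate screen, then concentration-response follow-up; DMSO as negative control.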

Test [2] has as its target Type-1 angiotensin II receptor (Homo sapiens) (UniProt P30556). Briefly: NVS_GPCR_hAT1: NovaScreen (NVS) G Protein-Coupled Receptor Assay for human Angiotensin II receptor type 1 (AT1) (AID 2283263). In short, it runs like this: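 Hits from a 25 uM duplicate screen (threshold e.g. 30% inhibition) were run in concentration-response with 50 uM top concentration. Displacement of specific radioligand from KAN-TS membrane preparations measured after 3 h by filter scintillation, DMSO as baseline.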

Test [3] concerns the target human Dopamine Receptor D2 (DRD2), DRD2 (gene 1813) (UniProt P14416). Kind of test: NVS_GPCR_hDRD2s: NovaScreen (NVS) G Protein-Coupled Receptor Assay for human Dopamine Receptor D2 (DRD2) (AID 2283266). In short, it runs like this: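 Test compound (25 uM, duplicate in the primary screen; concentration series at follow-up) competed with radioligand for human DRD2 in CHO-derived membrane protein. Filter-based scintillation counting was done 1.5 hours after dosing, with loss of signal analysed against DMSO.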

The target in test [4] is human Adrenergic, Beta 3 Receptor (Adrb3), ADRB3 (gene 155) (UniProt P13945). Briefly: NVS_GPCR_hAdrb3: NovaScreen (NVS) G Protein-Coupled Receptor Assay for human Adrenergic, Beta 3 Receptor (Adrb3) (AID 2283262). In short, it runs like this: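 A cell-free filter binding assay read by scintillation counting, with displacement of a specific radioligand measured after 1 hour. The receptor source was SK-N-MC extracts (cells pretreated with isoproterenol and 8-bromo-cAMP). Compounds were first tested at 25 uM in duplicate and then in concentration series.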
human Adrenergic, Beta 3 Receptor (Adrb3), ADRB3 (gene 155), sequence (P13945 whole entry, looked up): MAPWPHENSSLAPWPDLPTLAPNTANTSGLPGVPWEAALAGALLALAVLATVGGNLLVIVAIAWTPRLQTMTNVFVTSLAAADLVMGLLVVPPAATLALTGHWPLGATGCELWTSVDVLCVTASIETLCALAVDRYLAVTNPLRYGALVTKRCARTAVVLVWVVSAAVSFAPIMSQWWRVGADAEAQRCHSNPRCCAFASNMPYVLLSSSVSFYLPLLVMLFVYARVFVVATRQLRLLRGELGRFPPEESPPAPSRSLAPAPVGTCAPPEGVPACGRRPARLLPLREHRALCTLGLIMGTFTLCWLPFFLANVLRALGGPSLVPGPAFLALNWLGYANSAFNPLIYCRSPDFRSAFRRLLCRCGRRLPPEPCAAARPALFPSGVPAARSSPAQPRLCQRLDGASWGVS

Test [5] has as its target human Endothelin Receptor Type A (ETA), EDNRA (gene 1909) (UniProt P25101). Briefly: NVS_GPCR_hETA: NovaScreen (NVS) G Protein-Coupled Receptor Assay for human Endothelin Receptor Type A (ETA) (AID 2283265). In short, it runs like this:
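Binding of radioligand to membrane protein extracted from SH-SY5Y cells was read by filtration and scintillation after 3 h. Compounds were screened at 25 uM in duplicate, with hits followed up in singleton concentration series to 50 uM.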

For test [6], the target named is Muscarinic acetylcholine receptor M3 (Homo sapiens) (UniProt P20309). Briefly: NVS_GPCR_hM3: NovaScreen (NVS) G Protein-Coupled Receptor Assay for human Muscarinic, M3 Receptor (AID 2283272). The gist of the method:
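Radioligand displacement binding on human M3 receptor in CHO-derived membranes, 1 h incubation, filter-based scintillation counting. Primary screen in duplicate at 25 uM; actives followed up in concentration series; loss of signal versus DMSO.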

The target of test [7] is Muscarinic acetylcholine receptor M5 (Homo sapiens) (UniProt P08912). Briefly: NVS_GPCR_hM5: NovaScreen (NVS) G Protein-Coupled Receptor Assay for human Muscarinic, M5 Receptor (AID 2283275). In short, it runs like this: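 Chemicals passing a primary duplicate screen at 25 uM were run as singleton concentration series, maximum 50 uM. Displacement of a specific radioligand from CHO-extracted receptor was read by filter scintillation after 1 h, relative to DMSO.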
Muscarinic acetylcholine receptor M5 (Homo sapiens), sequence (P08912 whole entry, looked up): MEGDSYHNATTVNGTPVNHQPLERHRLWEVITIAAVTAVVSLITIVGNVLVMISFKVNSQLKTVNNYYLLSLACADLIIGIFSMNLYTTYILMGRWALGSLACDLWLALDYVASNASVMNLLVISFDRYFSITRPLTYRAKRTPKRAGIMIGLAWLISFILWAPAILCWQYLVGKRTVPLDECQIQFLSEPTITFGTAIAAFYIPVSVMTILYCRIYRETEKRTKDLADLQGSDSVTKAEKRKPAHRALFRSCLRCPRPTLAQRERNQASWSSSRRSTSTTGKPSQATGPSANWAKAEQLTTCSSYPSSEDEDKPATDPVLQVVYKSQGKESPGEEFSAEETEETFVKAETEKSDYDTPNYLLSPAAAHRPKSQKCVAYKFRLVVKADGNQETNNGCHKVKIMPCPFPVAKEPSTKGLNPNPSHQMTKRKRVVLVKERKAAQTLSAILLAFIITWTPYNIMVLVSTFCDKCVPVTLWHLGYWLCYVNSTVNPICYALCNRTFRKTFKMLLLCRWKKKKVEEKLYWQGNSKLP

The target in test [8] is human Adrenergic, Alpha 2A Receptor (Adra2A), ADRA2A (gene 150) (UniProt P08913). Briefly: NVS_GPCR_hAdra2A: NovaScreen (NVS) G Protein-Coupled Receptor Assay for human Adrenergic, Alpha 2A Receptor (Adra2A) (AID 2283257). In short, it runs like this:
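Displacement of a specific radioligand from HT29 membrane protein was counted by filter scintillation after 1 h. Compounds were screened in duplicate at 25 uM, and actives were retested in concentration series. Fitting was positive-direction against DMSO.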

The target of test [9] is human Adrenergic, Alpha 2c Receptor (Adra2C), ADRA2C (gene 152) (UniProt P18825). Briefly: NVS_GPCR_hAdra2C: NovaScreen (NVS) G Protein-Coupled Receptor Assay for human Adrenergic, Alpha 2c Receptor (Adra2C) (AID 2283259). The gist of the method: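 Screened first in duplicate at 25 uM, with actives then run as concentration series. Membranes from Sf9 cells were exposed for 1 h, and displacement of radioligand was counted after filtration, using DMSO as baseline.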
human Adrenergic, Alpha 2c Receptor (Adra2C), ADRA2C (gene 152), sequence (P18825 whole entry, looked up): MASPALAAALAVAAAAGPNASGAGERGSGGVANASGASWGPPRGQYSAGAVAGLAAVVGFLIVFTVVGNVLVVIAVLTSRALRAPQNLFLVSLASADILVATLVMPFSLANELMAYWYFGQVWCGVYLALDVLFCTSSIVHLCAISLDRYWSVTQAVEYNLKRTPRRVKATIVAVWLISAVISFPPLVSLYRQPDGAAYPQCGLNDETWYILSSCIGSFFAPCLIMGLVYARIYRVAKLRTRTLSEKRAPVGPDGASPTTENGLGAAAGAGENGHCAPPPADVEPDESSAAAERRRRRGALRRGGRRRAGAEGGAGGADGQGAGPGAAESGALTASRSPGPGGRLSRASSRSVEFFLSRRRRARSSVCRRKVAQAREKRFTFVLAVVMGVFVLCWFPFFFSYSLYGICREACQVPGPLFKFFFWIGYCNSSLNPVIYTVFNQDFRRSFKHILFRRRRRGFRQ

In test [10] the target is human Histamine 1 Receptor (H1), HRH1 (gene 3269) (UniProt P35367). Briefly: NVS_GPCR_hH1: NovaScreen (NVS) G Protein-Coupled Receptor Assay for human Histamine 1 Receptor (H1) (AID 2283268). The gist of the method:
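Filter-based scintillation detection of radioligand binding to human H1, 1 h incubation; chemicals screened in duplicate at 25 uM, then concentration-response; signal loss relative to DMSO taken as activity.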

Test [11] deals with Muscarinic acetylcholine receptor M1 (Homo sapiens) (UniProt P11229). Kind of test: NVS_GPCR_hM1: NovaScreen (NVS) G Protein-Coupled Receptor Assay for human Muscarinic, M1 Receptor (AID 2283270). In short, it runs like this:
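Actives from a duplicate 25 uM single-point screen were retested in concentration series. Binding measured as displacement of a radioligand from CHO-derived receptor preparation, 1 h incubation, filtration and scintillation counting, analysed as signal loss against DMSO.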

In test [12] the target is human Muscarinic, M4 Receptor, CHRM4 (gene 1132) (UniProt P08173). Briefly: NVS_GPCR_hM4: NovaScreen (NVS) G Protein-Coupled Receptor Assay for human Muscarinic, M4 Receptor (AID 2283274). In short, it runs like this:
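Filter-based scintillation counting of radioligand bound to CHO-expressed human M4 preparations after 1 h; loss of signal fitted versus DMSO. Initial duplicate testing at 25 uM, concentration-response follow-up for actives.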

The target of test [13] is D(1A) dopamine receptor (Homo sapiens) (UniProt P21728). Briefly: NVS_GPCR_hDRD1: NovaScreen (NVS) G Protein-Coupled Receptor Assay for human Dopamine Receptor D1 (DRD1) (AID 2283269). The gist of the method: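 Radioligand displacement binding on membranes/protein extracted from HEK293 expressing human D1, cell-free; read 1 h after dosing by filter-based scintillation counting. Primary screen in duplicate at 25 uM, actives followed up in concentration series; signal loss versus DMSO baseline.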
D(1A) dopamine receptor (Homo sapiens), sequence (P21728 whole entry, looked up): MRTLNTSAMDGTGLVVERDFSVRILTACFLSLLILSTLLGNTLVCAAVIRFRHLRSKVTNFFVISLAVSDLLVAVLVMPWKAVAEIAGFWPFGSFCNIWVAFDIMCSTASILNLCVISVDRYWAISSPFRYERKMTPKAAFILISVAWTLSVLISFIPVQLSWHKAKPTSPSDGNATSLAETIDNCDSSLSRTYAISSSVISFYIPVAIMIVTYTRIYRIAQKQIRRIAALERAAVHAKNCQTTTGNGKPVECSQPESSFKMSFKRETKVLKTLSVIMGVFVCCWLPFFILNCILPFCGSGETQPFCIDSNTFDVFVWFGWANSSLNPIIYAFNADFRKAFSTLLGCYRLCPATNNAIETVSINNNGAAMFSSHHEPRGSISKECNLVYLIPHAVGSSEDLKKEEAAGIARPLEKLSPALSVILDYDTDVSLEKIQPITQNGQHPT

For test [14], the target named is human Neurokinin, NK2 Receptor, TACR2 (gene 6865) (UniProt P21452). Briefly: NVS_GPCR_hNK2: NovaScreen (NVS) G Protein-Coupled Receptor Assay for human Neurokinin, NK2 Receptor (AID 2283278).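 Also: actives reduce bound radioligand signal relative to DMSO baseline.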 The gist of the method:
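Radioligand binding on membranes from CHO cells expressing receptor, filter-based scintillation read 4 h after dosing. Initial duplicate screen at 25 uM, actives in concentration series; loss of signal versus DMSO.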

The target in test [15] is Beta-2 adrenergic receptor (Homo sapiens) (UniProt P07550). Kind of test: NVS_GPCR_hAdrb2: NovaScreen (NVS) G Protein-Coupled Receptor Assay for human Adrenergic, Beta 2 Receptor (Adrb2) (AID 2283261). In short, it runs like this: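 Compounds screened in duplicate at 25 uM, then actives in concentration series. Human beta-2 receptor from CHO material, cell-free; radioligand displacement after 1 h measured by filtration and scintillation against DMSO baseline.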

Test [16] concerns the target human Dopamine Receptor D4.4 (DRD4.4), DRD4 (gene 1815) (UniProt P21917). Briefly: NVS_GPCR_hDRD4.4: NovaScreen (NVS) G Protein-Coupled Receptor Assay for human Dopamine Receptor D4.4 (DRD4.4) (AID 2283264). In short, it runs like this: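 Filter-binding assay with a tritiated or iodinated ligand, cell-free receptor prepared from CHO, 1 hour. Loss of bound radioactivity versus DMSO; single 25 uM duplicate screen, then concentration-response for actives.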

Test [17] concerns the target Neuropeptide Y receptor type 2 (Homo sapiens) (UniProt P49146). Kind of test: NVS_GPCR_hNPY2: NovaScreen (NVS) G Protein-Coupled Receptor Assay for human Neuropeptide Receptor Y2 (NPY2) (AID 2283277). The gist of the method: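 Chemicals were first tested in duplicate at 25 uM, then actives in singleton concentration series to 50 uM. Tracer binding to SK-N-MC-derived protein measured cell-free after 1 h via filter scintillation; signal loss relative to DMSO.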

In test [18] the target is human Leukotriene B4 Receptor 1 (LTB4-BLT1), LTB4R (gene 1241) (UniProt Q15722). Briefly: NVS_GPCR_hLTB4_BLT1: NovaScreen (NVS) G Protein-Coupled Receptor Assay for human Leukotriene B4 Receptor 1 (LTB4-BLT1) (AID 2283271). The gist of the method:
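Cell-free human neutrophil receptor preparation, 1 h exposure, radioligand binding read by filter scintillation counting. Single 25 uM duplicate screen, then concentration series topping at 50 uM; binding loss scored against DMSO baseline.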

Inconclusive results are not listed. The source made the active and inactive calls. The calls were made as follows: active = hit-call score of the fitted dose curve at least 0.9, where 1 is the maximum; inconclusive = response in the unintended direction; inactive = score below 0.9.

human Histamine 1 Receptor (H1), HRH1 (gene 3269), sequence (P35367 whole entry, looked up): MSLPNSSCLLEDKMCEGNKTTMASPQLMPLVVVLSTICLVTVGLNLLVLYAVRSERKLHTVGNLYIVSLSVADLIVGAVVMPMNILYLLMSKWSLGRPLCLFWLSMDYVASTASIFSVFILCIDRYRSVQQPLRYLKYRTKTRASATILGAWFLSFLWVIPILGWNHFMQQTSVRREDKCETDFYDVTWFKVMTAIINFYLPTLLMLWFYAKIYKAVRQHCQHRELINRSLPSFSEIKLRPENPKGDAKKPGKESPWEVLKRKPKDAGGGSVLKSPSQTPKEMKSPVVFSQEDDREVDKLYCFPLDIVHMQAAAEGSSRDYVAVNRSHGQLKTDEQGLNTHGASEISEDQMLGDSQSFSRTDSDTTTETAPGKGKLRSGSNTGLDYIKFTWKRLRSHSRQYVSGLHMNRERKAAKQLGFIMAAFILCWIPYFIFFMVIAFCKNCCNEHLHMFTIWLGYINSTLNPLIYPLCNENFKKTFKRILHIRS
Neuropeptide Y receptor type 2 (Homo sapiens), sequence (P49146 whole entry, looked up): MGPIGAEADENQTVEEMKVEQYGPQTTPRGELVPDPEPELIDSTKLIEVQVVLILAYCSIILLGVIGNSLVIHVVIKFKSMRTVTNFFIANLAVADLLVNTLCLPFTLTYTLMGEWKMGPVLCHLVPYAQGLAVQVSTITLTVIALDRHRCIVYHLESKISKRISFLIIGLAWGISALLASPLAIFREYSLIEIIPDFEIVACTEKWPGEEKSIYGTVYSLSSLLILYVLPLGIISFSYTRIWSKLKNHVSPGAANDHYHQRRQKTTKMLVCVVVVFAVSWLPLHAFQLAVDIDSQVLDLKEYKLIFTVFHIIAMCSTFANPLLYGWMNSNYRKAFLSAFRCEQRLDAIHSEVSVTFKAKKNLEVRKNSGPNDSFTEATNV
human Adrenergic, Alpha 2A Receptor (Adra2A), ADRA2A (gene 150), sequence (P08913 whole entry, looked up): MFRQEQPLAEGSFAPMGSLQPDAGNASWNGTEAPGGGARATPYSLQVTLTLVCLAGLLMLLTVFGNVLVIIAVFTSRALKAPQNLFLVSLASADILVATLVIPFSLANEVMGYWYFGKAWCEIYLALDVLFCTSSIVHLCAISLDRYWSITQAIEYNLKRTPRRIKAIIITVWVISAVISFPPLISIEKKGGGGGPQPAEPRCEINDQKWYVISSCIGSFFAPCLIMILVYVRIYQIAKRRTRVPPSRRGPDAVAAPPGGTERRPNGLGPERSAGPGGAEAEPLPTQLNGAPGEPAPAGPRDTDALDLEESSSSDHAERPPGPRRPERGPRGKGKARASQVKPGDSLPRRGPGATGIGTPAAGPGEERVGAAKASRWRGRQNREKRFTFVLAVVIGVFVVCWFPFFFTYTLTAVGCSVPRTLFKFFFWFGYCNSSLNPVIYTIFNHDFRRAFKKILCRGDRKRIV
human Dopamine Receptor D2 (DRD2), DRD2 (gene 1813), sequence (P14416 whole entry, looked up): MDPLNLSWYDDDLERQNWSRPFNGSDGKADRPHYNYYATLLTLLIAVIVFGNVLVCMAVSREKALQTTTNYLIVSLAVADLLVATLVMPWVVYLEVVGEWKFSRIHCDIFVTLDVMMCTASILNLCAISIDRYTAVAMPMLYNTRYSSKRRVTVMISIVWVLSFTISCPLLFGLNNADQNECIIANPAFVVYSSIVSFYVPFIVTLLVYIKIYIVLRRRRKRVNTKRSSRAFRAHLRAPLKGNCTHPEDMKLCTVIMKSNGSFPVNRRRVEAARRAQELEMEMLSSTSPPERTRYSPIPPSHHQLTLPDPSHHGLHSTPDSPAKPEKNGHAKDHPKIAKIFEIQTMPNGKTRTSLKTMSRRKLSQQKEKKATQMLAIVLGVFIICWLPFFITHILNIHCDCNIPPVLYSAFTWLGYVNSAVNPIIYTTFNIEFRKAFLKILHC
human Muscarinic, M4 Receptor, CHRM4 (gene 1132), sequence (P08173 whole entry, looked up): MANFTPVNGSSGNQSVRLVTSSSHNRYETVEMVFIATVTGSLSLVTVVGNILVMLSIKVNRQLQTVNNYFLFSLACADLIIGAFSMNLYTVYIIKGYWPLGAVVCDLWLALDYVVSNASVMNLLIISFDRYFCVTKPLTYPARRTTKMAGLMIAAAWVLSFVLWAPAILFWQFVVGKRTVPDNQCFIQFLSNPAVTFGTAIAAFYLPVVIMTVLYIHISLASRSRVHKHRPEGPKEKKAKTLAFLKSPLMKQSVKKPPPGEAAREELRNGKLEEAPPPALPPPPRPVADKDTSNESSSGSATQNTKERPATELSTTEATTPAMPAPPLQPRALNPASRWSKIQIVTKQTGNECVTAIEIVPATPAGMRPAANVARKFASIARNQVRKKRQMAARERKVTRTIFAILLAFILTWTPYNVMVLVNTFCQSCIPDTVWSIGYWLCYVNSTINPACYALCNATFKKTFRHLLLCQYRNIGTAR
Muscarinic acetylcholine receptor M3 (Homo sapiens), sequence (P20309 whole entry, looked up): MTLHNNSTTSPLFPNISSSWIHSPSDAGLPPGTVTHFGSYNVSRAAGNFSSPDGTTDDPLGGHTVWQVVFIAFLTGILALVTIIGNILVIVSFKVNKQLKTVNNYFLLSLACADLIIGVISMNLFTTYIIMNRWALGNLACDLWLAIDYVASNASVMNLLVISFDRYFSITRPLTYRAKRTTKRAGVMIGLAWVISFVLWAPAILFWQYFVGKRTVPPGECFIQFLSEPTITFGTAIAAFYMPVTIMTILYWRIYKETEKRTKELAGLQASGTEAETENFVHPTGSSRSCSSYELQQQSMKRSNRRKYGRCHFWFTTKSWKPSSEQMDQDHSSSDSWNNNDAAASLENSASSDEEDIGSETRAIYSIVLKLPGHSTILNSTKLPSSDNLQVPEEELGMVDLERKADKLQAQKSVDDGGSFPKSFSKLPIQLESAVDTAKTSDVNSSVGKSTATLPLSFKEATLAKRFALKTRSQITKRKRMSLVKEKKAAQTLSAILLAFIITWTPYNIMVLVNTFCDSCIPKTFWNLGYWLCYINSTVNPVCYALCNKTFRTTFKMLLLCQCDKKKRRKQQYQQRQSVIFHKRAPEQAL

Turning to `CCCCCCCCOc1ccc(C(=O)c2ccccc2)c(O)c1`, in test [1], the call was inactive.
On to `O=C1CCC(C2CCCCC2)CC1`, for which the outcome in test [2] and in [3] was inactive.
For the compound `COc1cccc([C@H](O)C2CCN(CCc3ccc(F)cc3)CC2)c1OC`, the compound was called inactive in test [4], in [5], in test [6] and in test [7].
A word on the AC50: it is the concentration at which the activity in the assay is half-maximal. `Clc1cc(Cl)c2c(c1)N=C1CCCCCN1C2`: the AC50 in test [8] is 2.99 µM (active); in test [9] it was 5.73 µM (active); in [10], 4.5 µM (active); in [11], 2.74 µM (active); in test [6], 2.09 µM (active); in [12], 1.71 µM (active). The concentration at half-maximal activity (AC50) in test [7] was 2.01 µM (active). Moreover, the result in [4] was inactive.
As for `CC1(C)NC(=O)N(c2ccc([N+](=O)[O-])c(C(F)(F)F)c2)C1=O`, the compound was called inactive in [13] and in test [14].
Regarding `CCOC(=O)O[C@H](C)OC(=O)c1ccc2c(c1)cc(C(=O)NC1CCN(C(C)C)CC1)n2Cc1cc(-c2ccc(Cl)s2)on1`, the AC50 was 6.3 µM (active) in [8]; 6.33 µM (active) in test [1]; 2.01 µM (active) in [9]; 12.9 µM (active) in test [15]; 20 µM (active) in test [4]; 20.9 µM (active) in test [16]. For the same compound, the AC50 is 14.3 µM (active) in test [5]; 3.6 µM (active) in [3]; 7.84 µM (active) in [10]; 1.75 µM (active) in test [13]; 5.44 µM (active) in test [6]; 2.17 µM (active) in [12]. In addition, the values for the AC50 in test [7], in test [17] and in test [14] were 1.79 µM (active), 0.0551 µM (active) and 3.38 µM (active), respectively.
On to `CCCCCCCCN(C)CCCCCCCC`, for which the call in test [4], in [3] and in test [12] was inactive.
Regarding `CCCOC(=O)c1cc(O)c(O)c(O)c1`, the outcome in test [14] was inactive.
Take `COc1ccc2cc(S(=O)(=O)N[C@H](CC(=O)N[C@H](Cc3ccc(CN4[C@H](C)CCC[C@@H]4C)cc3)C(=O)N(C)C(C)C)c3ccc4c(c3)OCO4)ccc2c1`: the AC50 in test [8] is 18.8 µM (active); in test [9] it was 5.22 µM (active); in [10], 17.8 µM (active); in test [13], 30.2 µM (active); in [11] it was 3.51 µM (active); in test [18], 11.6 µM (active). Further, the AC50 in [6] was 14.2 µM (active); in [12], 2.44 µM (active); in [7] it was 4.37 µM (active); in [17], 2.17 µM (active). Also, in [3], the result was inactive.
Take `CCCCCCCCCCCO`: the compound was called inactive in test [17].

The values above are taken from PubChem BioAssay (EPA / NIEHS).
